{
  "source": "PubChem BioAssay (EPA / NIEHS)",
  "note": "Inconclusive results are not listed. The source made the active and inactive calls. The calls were made as follows: active = hit-call score of the fitted dose curve at least 0.9, where 1 is the maximum; inconclusive = response in the unintended direction; inactive = score below 0.9.",
  "data": [
    {"read-out": "Cytochrome P450 3A4 (Homo sapiens) (UniProt P08684)", "experiment": "CLD_CYP3A4_6hr: CellzDirect (CLD) Gene Expression Assay for xenobiotic metabolism (CYP3A4) at 6 hours (AID 2283680)", "procedure": "CLD_6hr is a cell-based, multiplexed-readout assay that uses hepatocyte, a human liver primary cell, with measurements taken at 6 hours after chemical dosing in a 96-well plate.CLD_CYP3A4_6hr is one of 16 assay component(s) measured or calculated from the CLD_6hr assay. It is designed to make measurements of mRNA induction, a form of inducible reporter, as detected with chemiluminescence signals by Quantitative Nuclease Protection Assay (qNPA) technology.Data from the assay component CLD_CYP3A4_6hr was analyzed at the endpoint, CLD_CYP3A4_6hr, in the positive analysis fitting direction relative to DMSO as the negative control and baseline of activity. Using a type of inducible reporter, gain-of-signal activity can be used to understand changes in the reporter gene as they relate to the gene CYP3A4. Furthermore, this assay endpoint can be referred to as a primary readout. To generalize the intended target to other relatable targets, this assay endpoint is annotated to the cyp intended target family, where subfamily is xenobiotic metabolism.\nHuman hepatocyte cultures were treated daily for two consecutive days with fresh dosing solutions containing appropriate concentrations of the 320 ToxCast chemicals (chemical identities were blinded to CellzDirect and other ToxCast collaborators), vehicle control (0.2% DMSO), and positive control inducers as summarized in Table 1. Due to the large number of treatment groups and chemicals examined, the ToxCast chemicals were divided into two groups (spanning two independent cultures of hepatocytes from separate donor preparations (Hu778: ToxCast plates 1 and 2; Hu776: ToxCast plates 3 and 4). Each preparation of human hepatocyte cultures was treated with respective vehicle control, medium only control, set of six positive controls/reference chemicals for the five hepatic receptor pathways, and a subset of eight of the ToxCast chemicals (indoxacarb, pyrithiobac-sodium, norflurazon, cyhalofop-butyl, methomyl, thiram, acetochlor, and propiconazole). These replicate data, coupled with internal replicates designed within the blinded ToxCast chemical library, provided additional data to evaluate interindividual differences between hepatocyte preparations and their potential impact on chemical profiles.Cell morphology and integrity were evaluated using phase-contrast microscopy as an indicator of hepatocyte cell health (Tyson & Green, 1987). Cultures for each treatment group (i.e., media, vehicle [0.2% DMSO], positive control inducers [multiple concentrations], and the ToxCast chemicals [multiple concentrations]) were observed and cell morphology was assessed relative to vehicle control cultures at each harvest time point (0, 6, 24, or 48 h). […] Images were evaluated at the conclusion of the study to assess changes in cell integrity and account for the effects of chemical exposure on uncharacteristic changes in concentration-dependent gene expression profiles. The results from these determinations of apparent cytotoxicity were annotated (yes/no) alongside the corresponding qNPA data for reference.At the conclusion of each treatment period, hepatocyte cultures (96-well) were washed with 1 volume of HBSS, lysed by addition of 25 ul ArrayPlate lysis buffer (HTG, Tucson, AZ), and 70 ul/well of Denaturation Oil, denatured by incubation at 95C for 10 min, and frozen at approximately -70C until analysis by nuclease protection assay (qNPA) (Roberts et al., 2007). For qNPA analysis, cell lysates were thawed at 50C for approximately 30 min, qNPA probes were added, and samples were incubated at 95C for 10 min to begin the detection process by denaturing the target RNA, dissociating the duplexes and secondary structure hybridization. At the conclusion of the hybridization period, S1 nuclease reagent was added to each sample to digest all nonprotected nucleotides at 50C for 60-90 min. […]", "values": [
      {"compound": "CC1(C)C(C(=O)OC(C#N)c2cccc(Oc3ccccc3)c2)C1(C)C", "note": "(stereo not given)", "AC50": "3.71 µM (active)"},
      {"compound": "CNC(=O)N(C)c1nnc(C(C)(C)C)s1", "outcome": "inactive"},
      {"compound": "CC(C)NC(=O)N1CC(=O)N(c2cc(Cl)cc(Cl)c2)C1=O", "outcome": "inactive"},
      {"compound": "CC1(C)CCC(=Cc2ccc(Cl)cc2)C1(O)Cn1cncn1", "note": "(stereo not given)", "outcome": "inactive"},
      {"compound": "O=C(O)c1c(Cl)ccc2cc(Cl)cnc12", "outcome": "inactive"},
      {"compound": "COc1ccc(-c2ccccc2)cc1NNC(=O)OC(C)C", "outcome": "inactive"},
      {"compound": "CCOc1cc(C(C)(C)C)ccc1C1COC(c2c(F)cccc2F)=N1", "note": "(stereo not given)", "AC50": "4.26 µM (active)"},
      {"compound": "CC(C)N1C(=O)N(c2ccccc2)CSC1=NC(C)(C)C", "outcome": "inactive"},
      {"compound": "CCOc1nc(C(Cl)(Cl)Cl)ns1", "outcome": "inactive"},
      {"compound": "COC(=O)N(C(=O)N1CO[C@@]2(C(=O)OC)Cc3cc(Cl)ccc3C2=N1)c1ccc(OC(F)(F)F)cc1", "AC50": "1.21 µM (active)"},
      {"compound": "CO/N=C(/C1=NOCCO1)c1ccccc1Oc1ncnc(Oc2ccccc2Cl)c1F", "outcome": "inactive"},
      {"compound": "CCOc1nc(F)cc2nc(S(=O)(=O)Nc3c(Cl)cccc3Cl)nn12", "outcome": "inactive"},
      {"compound": "COCc1cnc(C2=NC(C)(C(C)C)C(=O)N2)c(C(=O)O)c1", "note": "(stereo not given)", "outcome": "inactive"},
      {"compound": "N#Cc1c(Cl)cccc1Cl", "outcome": "inactive"},
      {"compound": "CCSC(=O)N1CCCCCC1", "outcome": "inactive"},
      {"compound": "CC(C)Oc1cccc(NC(=O)c2ccccc2C(F)(F)F)c1", "outcome": "inactive"},
      {"compound": "CCCCC(C#N)(Cn1cncn1)c1ccc(Cl)cc1", "note": "(stereo not given)", "AC50": "2.99 µM (active)"},
      {"compound": "CC(C)Nc1nc(Cl)nc(NC(C)C)n1", "AC50": "20 µM (active)"},
      {"compound": "COC(=O)NC(=S)Nc1ccccc1NC(=S)NC(=O)OC", "outcome": "inactive"},
      {"compound": "CCOP(=O)(OCC)Oc1nc(Cl)c(Cl)cc1Cl", "AC50": "9.77 µM (active)"},
      {"compound": "Cc1cnc(C2=NC(C)(C(C)C)C(=O)N2)c(C(=O)O)c1", "note": "(stereo not given)", "outcome": "inactive"},
      {"compound": "CCOP(=S)(OCC)Oc1nc(Cl)n(C(C)C)n1", "AC50": "0.466 µM (active)"},
      {"compound": "N#CN=C1SCCN1Cc1ccc(Cl)nc1", "outcome": "inactive"},
      {"compound": "Cc1cc(C)nc(Nc2ccccc2)n1", "outcome": "inactive"},
      {"compound": "CCCCOCN(C(=O)CCl)c1c(CC)cccc1CC", "outcome": "inactive"},
      {"compound": "CCNP(=S)(OC)O/C(C)=C/C(=O)OC(C)C", "note": "(stereo not given)", "AC50": "1.9 µM (active)"},
      {"compound": "Clc1nc(Cl)nc(Nc2ccccc2Cl)n1", "outcome": "inactive"},
      {"compound": "Cc1nc(N(C)C)nc(OC(=O)N(C)C)c1C", "AC50": "5.6 µM (active)"},
      {"compound": "COCC(C)N(C(=O)CCl)c1c(C)csc1C", "note": "(stereo not given)", "outcome": "inactive"},
      {"compound": "COP(=S)(OC)Oc1ccc([N+](=O)[O-])c(C)c1", "outcome": "inactive"},
      {"compound": "CCOC(=O)C(C)OC(=O)c1cc(Oc2ccc(C(F)(F)F)cc2Cl)ccc1[N+](=O)[O-]", "note": "(stereo not given)", "AC50": "4.03 µM (active)"},
      {"compound": "Cc1c(COC(=O)[C@@H]2[C@H](/C=C(\\Cl)C(F)(F)F)C2(C)C)cccc1-c1ccccc1", "AC50": "3.44 µM (active)"},
      {"compound": "CC(C)(C)C(=O)C(Oc1ccc(Cl)cc1)n1cncn1", "note": "(stereo not given)", "AC50": "0.434 µM (active)"},
      {"compound": "CC(C)=CC1C(C(=O)OCc2coc(Cc3ccccc3)c2)C1(C)C", "note": "(stereo not given)", "outcome": "inactive"},
      {"compound": "COc1cc(Cl)c(OC)cc1Cl", "outcome": "inactive"},
      {"compound": "Clc1cccc(C(Cl)(Cl)Cl)n1", "outcome": "inactive"},
      {"compound": "CCCCC(O)(Cn1cncn1)c1ccc(Cl)cc1Cl", "note": "(stereo not given)", "outcome": "inactive"},
      {"compound": "COC(=O)c1c(C(F)F)nc(C(F)(F)F)c(C2=NCCS2)c1CC(C)C", "outcome": "inactive"},
      {"compound": "OC(c1ccc(Cl)cc1)(c1ccc(Cl)cc1)C(Cl)(Cl)Cl", "AC50": "3.68 µM (active)"},
      {"compound": "CS(=O)(=O)c1ccc(C(=O)C2C(=O)CCCC2=O)c([N+](=O)[O-])c1", "outcome": "inactive"}
    ]}
  ]
}
